In the library only some 5% were active in any assay of this set; here they are far more common.
SENP8 block-1 – SENP8 protease inhibitors, primary screen, biochemical, luminescence; purified SENP8, Z-RLRGG-aminoluciferin cleavage; 330,000 tested, 1.2% active; inhibition, % at 10 µM; Sentrin-specific protease 8 (Homo sapiens), Q96LD8; in the data active = inhibition above about 50%
SENP8 block-2 – human SENP8 protease inhibitors, primary screen, biochemical, fluorescence, Nedd8 protein substrate, uHTS; recombinant SENP8; inhibition, % at 20 µM; 360,000 tested, 0.64% active; in the data active = inhibition mostly above about 40%, no sharp cut-off; inactive = mostly below about 27%
AHR act – AHR activators, primary screen, cell-based, luminescence, luciferase reporter, human. Aryl hydrocarbon receptor (Homo sapiens), P35869. AHR-responsive luciferase reporter cells. activation, % at 5 µM. 320,000 tested, 2.5% active; in the data active = activation above about 47%;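 note: 0% = vehicle wells and 100% = reference agonist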
EBI2 antag – EBI2 receptor antagonists, beta-arrestin recruitment, primary screen, cell-based, luminescence, 7a,25-OHC stimulation, uHTS. inhibition, % at 5 µM. 7a,25-OHC stimulated. 360,000 tested, 0.81% active; in the data active = inhibition above about 38%;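 note: enzyme fragment complementation signal reports receptor beta-arrestin coupling in cells; 0% = agonist plus DMSO wells and 100% = wells without agonist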
Target sequence (P32249 whole entry, looked up, the tested form may be a part): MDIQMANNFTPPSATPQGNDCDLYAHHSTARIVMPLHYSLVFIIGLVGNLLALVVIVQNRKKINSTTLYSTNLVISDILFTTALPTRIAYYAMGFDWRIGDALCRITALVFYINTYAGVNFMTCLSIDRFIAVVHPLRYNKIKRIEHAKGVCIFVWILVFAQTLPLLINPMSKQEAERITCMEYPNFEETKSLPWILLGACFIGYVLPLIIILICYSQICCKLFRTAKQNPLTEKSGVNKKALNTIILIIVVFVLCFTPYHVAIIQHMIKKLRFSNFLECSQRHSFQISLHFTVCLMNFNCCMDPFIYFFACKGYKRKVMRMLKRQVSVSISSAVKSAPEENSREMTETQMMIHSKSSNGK
SENP6 block – SENP6 protease inhibitors, primary screen, biochemical, luminescence, uHTS; Sentrin-specific protease 6 (Homo sapiens), Q9GZR1; Recombinant SENP6 catalytic domain, aminoluciferin luminescence; inhibition, % at 10 µM; 330,000 tested, 1.8% active;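 active = inhibition above about 50% at the single tested dose, limit read from the data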;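 note: plate controls were DMSO wells with enzyme for no effect and DMSO wells lacking enzyme for full effect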
SENP7 inh – SENP7 protease inhibitors, primary screen, biochemical, luminescence, uHTS | Sentrin-specific protease 7 (Homo sapiens), Q9BQF6 | recombinant SENP7, Z-RLRGG-aminoluciferin luminescence, 40 min | inhibition, % at 5 µM | 330,000 tested, 1.5% active | AID 434973, 2010;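 active = inhibition above about 50% at the single test dose, limit read from the data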;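 note: plate controls were DMSO with enzyme for no effect and no enzyme buffer wells for full effect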
Target sequence (Q9BQF6 706-1050 limits assumed): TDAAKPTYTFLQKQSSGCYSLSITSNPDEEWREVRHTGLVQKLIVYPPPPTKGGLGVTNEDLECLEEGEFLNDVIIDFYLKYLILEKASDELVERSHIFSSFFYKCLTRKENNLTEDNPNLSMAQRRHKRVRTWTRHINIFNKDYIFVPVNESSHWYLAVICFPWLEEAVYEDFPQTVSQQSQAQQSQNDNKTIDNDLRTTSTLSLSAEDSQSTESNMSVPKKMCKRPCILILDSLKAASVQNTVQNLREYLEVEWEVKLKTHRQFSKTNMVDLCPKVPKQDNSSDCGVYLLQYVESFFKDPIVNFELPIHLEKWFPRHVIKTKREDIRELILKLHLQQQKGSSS
EBI2 antag conf – EBI2 antagonist hit retest, beta-arrestin, confirmation, cell-based, single concentration, luminescence, 7a,25-OHC stimulation; shares compounds with EBI2 antag; 7a,25-OHC antagonism; inhibition, % at 5 µM; 2,400 tested, 29% active; AID 651997, 2013;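 active = inhibition of at least 50%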
EBI2 agonist – EBI2 agonist activity of antagonist hits, confirmation, counter-screen for EBI2 antagonist project, cell-based, single concentration, agonist mode, luminescence. AID 652000, 2013. EBI2-expressing cells, 60 min; 0% vehicle, 100% 7α,25-dihydroxycholesterol control. activation, % at 5 µM. 2,400 tested, under 10 active. shares compounds with EBI2 antag;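 active = activation of at least 50%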
bGal counter – E. coli beta-galactosidase enzyme inhibition, confirmation, counter-screen for EBI2 antagonist project, biochemical, luminescence, single concentration; shares compounds with EBI2 antag; purified beta-galactosidase, luminescent Galacton Star, 15 min; inhibition, % at 5 µM; 2,400 tested, 1% active; AID 652176, 2013;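 active = replicate-average signal at least 3 plate SD below neutral wells, shown as high inhibition, flagging enzyme-inhibiting false positives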;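 note: 0% = DMSO wells with enzyme and 100% = wells lacking enzyme; higher means stronger loss of beta-gal luminescence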
An asterisk follows results filed as active; x = no result given.

SMILES	SENP8 block-1	SENP8 block-2	AHR act	EBI2 antag	SENP6 block	SENP7 inh	EBI2 antag conf	EBI2 agonist	bGal counter
O=C(CCc1c[nH]c2ccccc12)NCCc1ccc(Cl)cc1	-2.0	12.7	1.9	49.2*	2.3	-7.0	29.4	0.0	7.0
CCC1Nc2ncnc(N3CCN(c4ccccc4)CC3)c2N(Cc2ccc(Br)cc2)C1=O (stereo unspecified)	5.3	-2.2	4.2	78.3*	2.5	0.7	80.0*	-4.8	70.3*
Cc1ccc(CNC(=O)C2=CCN(S(=O)(=O)c3ccc(C)cc3)CC2)cc1	4.6	-0.2	0.3	66.2*	-9.8	1.8	28.9	1.6	4.7
CCCn1c(O)c(C=Nc2ccccc2)sc1=S	-11.1	6.3	7.5	11.6	23.5	6.5	x	x	x
COc1cc(NC(=O)Nc2cccn3nc(COCCO)nc23)cc(OC)c1OC	x	8.5	x	-10.8	x	x	x	x	x
C=CCOc1ccc(/C=C2\SC(N3CCCCC3)=NC2=O)cc1	1.8	-16.9	8.8	57.0*	2.0	-3.3	43.4	1.3	9.4
CCOC(=O)C1=NS(=O)(=O)NC(C)=C1	x	-19.1	x	-4.3	x	-1.1	x	x	x
COc1cc(OC)c(OC)cc1/C=C1\SC(N2CCCCC2)=NC1=O	2.3	-88.7	10.3	-12.6	11.9	2.1	x	x	x
O=C(/C=C/c1cccc(F)c1)N1CCN(c2ccccn2)CC1	-0.2	15.3	11.4	76.9*	13.6	-1.1	61.3*	0.3	-5.6
O=C(/C=C/c1ccccc1)N1CCN(c2ccccn2)CC1	-12.8	0.0	13.1	88.0*	-4.1	6.7	74.1*	1.0	2.2
COc1cc(NC(=O)CSCc2cnn(-c3ccccc3)c2-n2cccc2)cc(OC)c1	-5.1	16.5	6.3	37.3*	-7.7	-6.5	13.7	-1.7	-12.7
COc1ccc(/C=N/NC(=O)CNC(=O)/C=C/c2ccccc2OC)cc1	-4.0	-64.7	15.3	76.8*	14.4	-7.9	56.8*	0.0	-16.6
N#Cc1cc(-c2ccc(Cl)cc2)cn(Cc2c(Cl)cccc2Cl)c1=O	2.3	-335.5	2.0	45.5*	4.3	4.1	19.4	0.9	9.5
COC(=O)c1ccccc1S(=O)(=O)NCc1nc2nc(C)cc(C)n2n1	0.5	11.4	15.5	-5.7	-2.4	2.6	x	x	x
COc1ccc(-c2c(C(=O)c3ccccc3)[nH]c(N)c2C(=O)NC2CC2)cc1OC	x	7.6	x	7.1	x	x	x	x	x
CCCCCn1nc(C(=O)OCc2nc(N)nc(Nc3ccccc3)n2)c2ccccc2c1=O	-12.9	0.3	1.0	-2.6	-15.1	-12.2	x	x	x
Cc1cc(C)c(C#N)c(SCc2[nH]nc3c2C(c2ccc(F)cc2)C(C#N)=C(N)O3)n1 (stereo unspecified)	-7.3	0.3	4.6	83.5*	-8.9	-2.7	56.5*	1.2	8.0
O=C(/C=C/c1ccc(Cl)c(C(F)(F)F)c1)N1CCN(c2ccccn2)CC1	-7.0	4.6	3.3	47.6*	-5.4	-0.3	37.0	0.6	3.0
CCC(=O)c1ccc(OC(=O)c2cccs2)cc1	-46.0	19.0	0.8	-5.9	-59.0	-4.1	x	x	x
CC(=O)Nc1ccc(NC(=O)c2nc(S(=O)(=O)Cc3ccccc3)ncc2Cl)cc1	-4.0	12.5	1.2	-0.4	-17.8	-11.4	x	x	x
O=C(/C=C/c1ccccc1F)N1CCN(c2ccccn2)CC1	0.2	19.3	7.3	44.8*	-2.9	-5.9	31.9	0.4	5.1
O=C1NC[C@H](CCCCN2CCN(CCC3CCCCC3)C(=O)C2=O)N(CCc2ccc(O)cc2)C1=O	x	7.6	x	-1.5	x	x	x	x	x
CCOc1ccc(NC(=S)N2c3ccccc3CC2C)cc1 (stereo unspecified)	1.8	21.6	0.1	65.5*	-6.4	0.4	-5.4	0.5	5.2
C#CCOCCOCCOCCNc1nc(N2CCN(C(=O)[C@H](CCCCN)n3cc(CCCC)nn3)CC2)nc(N2CCN(C(=O)[C@H](CCCCN)n3cc(CCC(=O)O)nn3)CC2)n1	-0.5	21.3	0.2	1.4	14.4	1.2	x	x	x
O=C(c1ccc2ccccc2c1)N1CCN(c2ccccc2)CC1	0.9	5.5	3.0	82.8*	-1.3	5.6	67.9*	-0.5	-9.8
SMILES	SENP8 block-1	SENP8 block-2	AHR act	EBI2 antag	SENP6 block	SENP7 inh	EBI2 antag conf	EBI2 agonist	bGal counter
O=C1c2ccccc2C(=O)N1CCCN1C(=O)c2ccccc2C1=O	x	14.1	x	0.9	x	x	x	x	x
Cc1ccccc1OCCC(=O)N1CCN(S(=O)(=O)c2ccc(Br)cc2)CC1	-1.3	15.8	x	43.8*	-16.4	-2.6	32.3	-0.9	-15.2
CCn1c(NC(=O)c2ccccc2)nc2ccccc21	-15.5	-41.7	45.2	-3.3	-11.4	-6.0	x	x	x
COc1ccc(NC(=O)CN2CCN(C3c4ccccc4-c4ccccc43)CC2)cc1	-3.8	10.8	-2.4	47.2*	-16.8	6.0	42.9	-0.2	-15.6
COC(=O)c1ccc(COc2ccc3c(c2)CCC3)o1	37.5	27.5	7.2	-16.5	20.1	1.4	x	x	x
CC(C)C[C@@H](CN1CCC[C@@H]1CN1C(=S)NC[C@@H]1Cc1ccc(O)cc1)N1C[C@H](Cc2ccccc2)N(CCc2ccccc2)C1=S	x	13.9	x	47.1*	x	x	5.7	-1.1	-7.1
COc1ccc(C(=O)Nc2ccccc2C(=O)O)cc1NC(=O)C(c1ccccc1)c1ccccc1	5.5	2.4	1.8	1.3	7.9	-0.9	x	x	x
Cc1csc(=O)n1CCC(=O)OCC(=O)Nc1cccc(C#N)c1	5.1	3.4	1.9	-12.4	-1.8	-9.4	x	x	x
COc1ccc(OCc2nnc(SCC(=O)N3c4ccccc4Sc4ccc(Cl)cc43)o2)cc1	-10.2	8.4	3.0	66.4*	-16.9	-7.0	54.1*	0.8	-1.0
CCOC(=O)C1(O)CC(C)=NN1C(=O)c1cccc(Cl)c1 (stereo unspecified)	-3.5	11.9	0.5	-5.9	-2.1	-0.2	x	x	x
